Results filed as inconclusive are left out. The source made the active and inactive calls. Calls follow the shape of the dose curve; as a rule, active = well fitted curve in the direction sought with a large enough effect in the signal ratio in the repeat runs (not every such curve was filed as active); inconclusive = weak or mixed curves, or a change in a side signal; inactive = no such curve, though single readings can be large or run the other way; the % refers to the signal ratio.

A short description of the assay: qHTS assay to identify small molecule agonists of the NFkB signaling pathway (AID 1159509). Particulars: NFkB-bla ME-180 cells, beta-lactamase FRET ratio, 5 h; series mostly up to 61 µM. An excerpt:
National Center for Advancing Translational Sciences [NCATS]
NIH Chemical Genomics Center [NCGC]
U.S. Environmental Protection Agency [EPA]
National Institutes of Environmental Health Sciences [NIEHS]
National Toxicology Program [NTP]
U.S. Food and Drug Administration [FDA]
Transcription factors and their stimulated target gene expression play pivotal roles across many cellular processes including responses to environmental stimuli. Proper regulation of associated pathways is critical to maintain cell health and function. Constitutive activation of transcription factor pathways has been implicated in tumors as it may block cellular functions such as apoptosis and lead to invasion and metastasis. One important transcription factor that stimulates gene expression in response to cytokines, UV radiation, and other stimuli is nuclear factor-kappa B (NFkB). To measure activation of the NFkB pathway, the CellSensor NFkB-bla ME-180 cell line (Life Technologies, Carlsbad, CA) that stably expresses beta-lactamase reporter gene under the regulation of a NF-kB response element was used. This assay allows measurement of the NFkB pathway activity induced by compounds in a ME-180 cell line. This system quantitates NF-kB activity using a FRET-based assay system where beta-lactamase expression disrupts FRET, allowing for fluorescent measurement of activity. This cell line has been used to screen the Tox21 10K compound library and to identify compounds that induce the NFkB pathway activity.
Tox21 Assay Protocol Summary:
NFkB-bla ME-180 cells were dispensed at 2,000 cells/6 uL of assay medium per well into black wall/clear-bottom 1536-well plates using a Multidrop Combi (ThermoFisher Scientific, Waltham, MA) dispenser. After the assay plates were incubated at 37 C and 5% CO2 for an overnight, 23 nL of compounds dissolved in DMSO, positive controls or DMSO only was transferred to the assay plate by a Pintool station (Kalypsys, San Diego, CA). The assay plates were incubated at 37 C and 5% CO2 for 5 hr. One uL of LiveBLAzer B/G FRET substrate (Life Technologies) was added using a Flying Reagent Dispenser (Aurora Discovery, San Diego, CA) and the plates were incubated at room temperature for 1.5 hr. Fluorescence intensity (405 nm excitation, 460 nm and 530 nm emissions) was measured using an Envision plate reader (PerkinElmer, Shelton, CT).
`COc1ccc2c3c1O[C@H]1[C@@H](O)C=C[C@H]4[C@@H](C2)N(C)CC[C@@]341`: the outcome was inactive.

Turning to `OC(O)C(Cl)(Cl)Cl`, the outcome was inactive.

For the molecule `C1CC2OC2CC1C1CO1` (stereo not given), the result was inactive.

Consider `CN1C(=O)CN=C(c2ccccc2)c2cc(Cl)ccc21`, for which the outcome was inactive.

For `O=C(NC(=O)c1c(F)cccc1F)Nc1cc(Cl)c(OC(F)(F)C(F)C(F)(F)F)cc1Cl` (stereo not given), the result was inactive.

Turning to `Cc1[nH]c(=O)n(C(C)(C)C)c(=O)c1Cl`, the outcome was inactive.

For `O=c1[nH]c(=O)[nH]c(=O)[nH]1`, the result was inactive.

Take `CCNc1nc(NC(C)C)nc(SC)n1`: the outcome was inactive.

`CCN(CC)c1ccccc1`: the result was inactive.

As to `CCN(CC)CCO`, the outcome was inactive.

For `CN(C)N=O`, the result was inactive.

Regarding `Clc1ccc(Cl)cc1`, the result was inactive.

Regarding `O=c1[nH]c2ccccc2c(=O)o1`, the outcome was inactive.

Consider `Cc1ccc(N)cc1N`, for which the outcome was inactive.

As for `Nc1ccc(Oc2ccc(N)cc2)cc1`, the result was inactive.

In the case of `O=c1ccc(=O)[nH][nH]1`, the outcome was inactive.

As for `ClCc1cccnc1`, the result was inactive.

Turning to `O=NN1CCCC1`, the result was inactive.

`COC(=O)c1ccccc1N`: the result was inactive.

Regarding `CCC[CH2][Sn]([Cl])([Cl])[Cl]`, the outcome was inactive.

As to `CC(Br)C(=O)O` (stereo not given), the result was inactive.

Consider `CC(C)OC(=O)Nc1cccc(Cl)c1`, for which the result was inactive.

On to `CC(C)C1(C)N=C(c2nc3ccccc3cc2C(=O)O)NC1=O` (stereo not given), for which the result was inactive.

`CC(Oc1ccc(Cl)cc1Cl)C(=O)O` (stereo not given): the result was inactive.

For the molecule `C=CCO`, the result was inactive.

For the molecule `[N-]=[N+]=[N-]`, the result was inactive.

As to `O=c1n(Cl)c(=O)n(Cl)c(=O)n1Cl`, the result was inactive.

`O=S(=O)(c1ccc(Cl)cc1)c1cc(Cl)c(Cl)cc1Cl`: the result was inactive.

On to `CCOC(=O)c1ccccc1C(=O)OCC`, for which the outcome was inactive.

For the molecule `Cc1ccc(N)cc1Cl`, the result was inactive.

On to `CCNc1nc(NC(C)(C)C)nc(SC)n1`, for which the outcome was inactive.

Regarding `[O-][Cl+2]([O-])O`, the result was inactive.

As for `CCCCN(CCCC)SN(C)C(=O)Oc1cccc2c1OC(C)(C)C2`, the result was inactive.

For the molecule `O=C(O)c1ccccn1`, the result was inactive.

Regarding `C#CC(C)(C)NC(=O)c1cc(Cl)cc(Cl)c1`, the outcome was inactive.

As for `CC(C)(C)C(O)(CCc1ccc(Cl)cc1)Cn1cncn1` (stereo not given), the outcome was inactive.

Turning to `C=CC(N)=O`, the result was inactive.

Regarding `NCCc1ccc(O)cc1`, the result was inactive.

For `CCCCCCCCCCCC#N`, the result was inactive.

Consider `CC(C)N1C(=O)c2ccccc2NS1(=O)=O`, for which the result was inactive.

Values taken from PubChem BioAssay (Tox21).
